We go through 34 compounds from ChEMBL document CHEMBL2218924, “A broad activity screen in support of a chemogenomic map for kinase signalling research and drug discovery” (Biochem J, 2013).

SMILES strings stand for the structures.

For the first assay, the target named is Tyrosine-protein kinase Yes (Homo sapiens) (UniProt P07947). As to conditions: at 1 µM.
Sequence of Tyrosine-protein kinase Yes (Homo sapiens) (P07947 2-543 limits assumed): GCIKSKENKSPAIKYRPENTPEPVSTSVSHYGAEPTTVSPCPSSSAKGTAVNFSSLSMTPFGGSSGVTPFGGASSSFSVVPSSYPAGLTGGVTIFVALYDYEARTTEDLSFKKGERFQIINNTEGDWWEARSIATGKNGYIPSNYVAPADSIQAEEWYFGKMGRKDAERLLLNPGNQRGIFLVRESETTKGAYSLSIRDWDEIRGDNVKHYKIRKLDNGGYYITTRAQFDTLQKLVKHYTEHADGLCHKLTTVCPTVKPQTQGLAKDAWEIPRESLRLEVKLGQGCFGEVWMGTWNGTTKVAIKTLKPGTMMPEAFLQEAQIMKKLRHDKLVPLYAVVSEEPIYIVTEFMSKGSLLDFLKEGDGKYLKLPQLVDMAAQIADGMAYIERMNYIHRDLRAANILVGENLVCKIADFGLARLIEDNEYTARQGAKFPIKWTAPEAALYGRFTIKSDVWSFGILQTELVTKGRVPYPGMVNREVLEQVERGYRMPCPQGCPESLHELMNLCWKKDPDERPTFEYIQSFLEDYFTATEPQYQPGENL
The term residual activity denotes the signal under treatment as a percentage of the control signal. On to `O=c1[nH]c2ccccc2n1C1CCN(Cc2ccc(-c3nc4cc5[nH]cnc5cc4nc3-c3ccccc3)cc2)CC1`, for which the residual activity stood at 99%.
Same read-out and setting: to `O=C1Nc2ccc3ncsc3c2/C1=C/c1c[nH]cn1` belongs 52%.
`CCc1nc(-c2ccc(OC)cc2)[nH]c1-c1ccncc1`: the residual activity came to 123%.
Regarding `CCn1cnc2c(Nc3cccc(Cl)c3)nc(N[C@@H]3CCCC[C@@H]3N)nc21`, the residual activity is 7%.
As for `O=[N+]([O-])/C=C/c1ccc2c(c1)OCO2`, the residual activity came out at 118%.
On to `COc1ccc2c(c1)/C(=C/c1cnc[nH]1)C(=O)N2`, for which the residual activity came to 96%.
The same measure, in the same setting: as for `COc1cc2ncnc(Nc3ccc(OCc4ccccc4)cc3)c2cc1OC`, the figure is 64%; as for `c1cc(-c2cnn3cc(-c4ccc(OCCN5CCCCC5)cc4)cnc23)ccn1`, 7%; as for `CC(C)[C@H](CO)Nc1nc(Nc2cccc(Cl)c2)c2ncn(C(C)C)c2n1`, 4%.
Turning to `COC(=O)[C@@]1(O)C[C@H]2O[C@]1(C)n1c3ccccc3c3c4c(c5c6ccccc6n2c5c31)C(=O)NC4`, the residual activity is 11%.

The next assay has the same target. The note with it: at 10 µM.
With `O=c1[nH]c2ccccc2n1C1CCN(Cc2ccc(-c3nc4cc5[nH]cnc5cc4nc3-c3ccccc3)cc2)CC1`, the residual activity amounted to 73%.
As to `O=C1Nc2ccc3ncsc3c2/C1=C/c1c[nH]cn1`, the residual activity is 9%.
Consider `CCc1nc(-c2ccc(OC)cc2)[nH]c1-c1ccncc1`, for which the residual activity turned out to be 101%.
As to `COc1cc(OC)c(/C=C2\C(=O)Nc3ccccc32)c(OC)c1`, the residual activity worked out at 78%.
As for `CCn1cnc2c(Nc3cccc(Cl)c3)nc(N[C@@H]3CCCC[C@@H]3N)nc21`, the residual activity came out at 1%.
Still for that read-out and setting: as for `N/C(=N\[N+](=O)[O-])N/N=C\c1ccc(-c2cccc([N+](=O)[O-])c2)o1`, the figure is 100%; as for `O=[N+]([O-])/C=C/c1ccc2c(c1)OCO2`, 98%; as for `COc1ccc2c(c1)/C(=C/c1cnc[nH]1)C(=O)N2`, 19%.
The same measure, in the same setting: to `COc1ccc2c(c[n+](C)c3c4cc5c(cc4ccc23)OCO5)c1OC` belongs 84%.
Same read-out and setting: to `COc1cc2ncnc(Nc3ccc(OCc4ccccc4)cc3)c2cc1OC` belongs 39%; to `c1cc(-c2cnn3cc(-c4ccc(OCCN5CCCCC5)cc4)cnc23)ccn1`, 0%.
Take `C[S+]([O-])c1ccc(-c2nc(-c3ccc(F)cc3)c(-c3ccncc3)[nH]2)cc1` (centres undefined): the residual activity was determined as 45%.
As to `CC(C)[C@H](CO)Nc1nc(Nc2cccc(Cl)c2)c2ncn(C(C)C)c2n1`, the residual activity came to 0%.
The same measure, in the same setting: as for `COC(=O)[C@@]1(O)C[C@H]2O[C@]1(C)n1c3ccccc3c3c4c(c5c6ccccc6n2c5c31)C(=O)NC4`, the figure is 1%.

A further assay has as its target T1, Tyrosine-protein kinase ZAP-70 (Homo sapiens) (UniProt P43403).
T1 sequence (whole entry): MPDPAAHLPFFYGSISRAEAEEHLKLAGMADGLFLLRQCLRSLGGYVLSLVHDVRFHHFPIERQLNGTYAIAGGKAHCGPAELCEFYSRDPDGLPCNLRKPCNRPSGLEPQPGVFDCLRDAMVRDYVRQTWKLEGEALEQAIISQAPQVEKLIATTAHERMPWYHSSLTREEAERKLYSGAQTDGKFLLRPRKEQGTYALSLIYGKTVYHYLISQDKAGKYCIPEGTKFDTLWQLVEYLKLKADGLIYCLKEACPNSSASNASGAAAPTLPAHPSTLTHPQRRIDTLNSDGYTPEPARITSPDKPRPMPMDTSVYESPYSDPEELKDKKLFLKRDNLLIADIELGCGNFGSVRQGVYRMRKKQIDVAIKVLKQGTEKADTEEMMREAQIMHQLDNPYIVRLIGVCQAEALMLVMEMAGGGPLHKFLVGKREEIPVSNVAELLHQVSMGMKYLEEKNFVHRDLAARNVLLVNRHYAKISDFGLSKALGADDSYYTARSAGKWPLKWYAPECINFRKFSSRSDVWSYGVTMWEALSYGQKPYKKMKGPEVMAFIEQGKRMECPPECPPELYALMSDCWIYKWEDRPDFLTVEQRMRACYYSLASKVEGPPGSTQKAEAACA
As to conditions: at 1 µM.
For `O=c1[nH]c2ccccc2n1C1CCN(Cc2ccc(-c3nc4cc5[nH]cnc5cc4nc3-c3ccccc3)cc2)CC1`, the residual activity came out at 123%.
With `O=C1Nc2ccc3ncsc3c2/C1=C/c1c[nH]cn1`, the residual activity came to 102%.
Same read-out and setting: to `CCc1nc(-c2ccc(OC)cc2)[nH]c1-c1ccncc1` belongs 119%; to `O=C1c2ccccc2-c2nc3nnnn3nc21`, 111%.
With `COc1cc(OC)c(/C=C2\C(=O)Nc3ccccc32)c(OC)c1`, the residual activity came to 90%.
Same read-out and setting: as for `CCn1cnc2c(Nc3cccc(Cl)c3)nc(N[C@@H]3CCCC[C@@H]3N)nc21`, the figure is 93%.
Regarding `N/C(=N\[N+](=O)[O-])N/N=C\c1ccc(-c2cccc([N+](=O)[O-])c2)o1`, the residual activity came out at 99%.
`O=[N+]([O-])/C=C/c1ccc2c(c1)OCO2`: the residual activity came to 111%.
The same measure, in the same setting: as for `COc1ccc2c(c[n+](C)c3c4cc5c(cc4ccc23)OCO5)c1OC`, the figure is 119%; as for `O=C1NC(=O)c2c1c1c3ccccc3n3c1c1c2c2ccccc2n1C1CCC3O1`, 132%; as for `COc1cc2ncnc(Nc3ccc(OCc4ccccc4)cc3)c2cc1OC`, 112%.
On the same count and under the same terms, to `C[S+]([O-])c1ccc(-c2nc(-c3ccc(F)cc3)c(-c3ccncc3)[nH]2)cc1` (centres undefined) belongs 124%.
Same read-out and setting: as for `COC(=O)[C@@]1(O)C[C@H]2O[C@]1(C)n1c3ccccc3c3c4c(c5c6ccccc6n2c5c31)C(=O)NC4`, the figure is 16%.

In another assay the target is T1, Tyrosine-protein kinase ZAP-70 (Homo sapiens). The note with it: at 10 µM.
Turning to `O=c1[nH]c2ccccc2n1C1CCN(Cc2ccc(-c3nc4cc5[nH]cnc5cc4nc3-c3ccccc3)cc2)CC1`, the residual activity was 98%.
For the compound `COc1cc2ncnc(Nc3ccc(O)c(Br)c3)c2cc1OC`, the residual activity worked out at 105%.
Consider `Cc1ccc(NC2=CC(=O)c3sc(C)nc3C2=O)cc1`, for which the residual activity was determined as 96%.
Same read-out and setting: as for `NC(=O)c1ccc2[nH]c(-c3ccc(Oc4ccc(Cl)cc4)cc3)nc2c1`, the figure is 96%.
On to `C[C@@H](N)[C@H]1CC[C@H](C(=O)Nc2ccncc2)CC1`, for which the residual activity came out at 122%.
For the compound `O=C(c1cc2cc(O)ccc2[nH]1)c1cc2cc(O)ccc2[nH]1`, the residual activity was 109%.
Still for that read-out and setting: to `O=C1NC(=O)C(c2cn(CCCn3ccnc3)c3ccccc23)=C1Nc1ccccc1` belongs 118%.
`O=C1Nc2ccc3ncsc3c2/C1=C/c1c[nH]cn1`: the residual activity came to 101%.
On to `CCc1nc(-c2ccc(OC)cc2)[nH]c1-c1ccncc1`, for which the residual activity is 121%.
Consider `CC[n+]1c(/C=C/N(C)c2ccccc2)n(-c2ccccc2)c2ccc(-c3nc4ccccc4s3)cc21`, for which the residual activity worked out at 130%.
In the case of `O=C1c2ccccc2-c2nc3nnnn3nc21`, the residual activity was found to be 120%.
Take `CCN(CC)CCCCN1c2ccccc2Oc2ccc(Cl)cc21`: the residual activity amounted to 124%.
The same measure, in the same setting: as for `COc1cc(OC)c(/C=C2\C(=O)Nc3ccccc32)c(OC)c1`, the figure is 82%; as for `CCC(=O)Nc1ccc2ncnc(Nc3cccc(Br)c3)c2c1`, 109%; as for `CCn1cnc2c(Nc3cccc(Cl)c3)nc(N[C@@H]3CCCC[C@@H]3N)nc21`, 95%.
Take `CCN(CC)CCNC(=O)c1c(C)[nH]c(/C=C2\C(=O)Nc3ccc(Cl)cc32)c1C`: the residual activity stood at 77%.
As for `N/C(=N\[N+](=O)[O-])N/N=C\c1ccc(-c2cccc([N+](=O)[O-])c2)o1`, the residual activity worked out at 100%.
With `O=C1Nc2ccccc2/C1=C1/Nc2ccccc2/C1=N\OCCC(O)CO` (centres undefined), the residual activity was 98%.
Turning to `CC(C)(C)n1nc(Cc2cccc3ccccc23)c2c(N)ncnc21`, the residual activity came to 110%.
On the same count and under the same terms, as for `O=[N+]([O-])/C=C/c1ccc2c(c1)OCO2`, the figure is 127%; as for `Nc1nccc(-c2c(-c3ccc(F)cc3)ncn2C2CCNCC2)n1`, 124%; as for `CC(C)n1cnc2c(NCc3ccccc3)nc(NCCCO)nc21`, 119%.
On to `COc1ccc2c(c[n+](C)c3c4cc5c(cc4ccc23)OCO5)c1OC`, for which the residual activity came out at 95%.
On the same count and under the same terms, to `O=C1NC(=O)c2c1c1c3ccccc3n3c1c1c2c2ccccc2n1C1CCC3O1` belongs 125%.
Still for that read-out and setting: to `COc1cc2ncnc(Nc3ccc(OCc4ccccc4)cc3)c2cc1OC` belongs 107%; to `Nc1nc(Nc2ccc(S(N)(=O)=O)cc2)nn1C(=S)Nc1c(F)cccc1F`, 86%; to `c1cc(-c2cnn3cc(-c4ccc(OCCN5CCCCC5)cc4)cnc23)ccn1`, 101%.
Still for that read-out and setting: to `C[S+]([O-])c1ccc(-c2nc(-c3ccc(F)cc3)c(-c3ccncc3)[nH]2)cc1` (centres undefined) belongs 130%; to `O=C(Nc1cccc(Nc2nccc(Nc3cccc(C(F)(F)F)c3)n2)c1)C1CC1`, 116%; to `COC(=O)[C@@]1(O)C[C@H]2O[C@]1(C)n1c3ccccc3c3c4c(c5c6ccccc6n2c5c31)C(=O)NC4`, 2%.
Regarding `O=C(O)/C=C/c1cc(Br)c(Br)c(Br)c1Br`, the residual activity stood at 82%.
Turning to `O=c1cc(-c2cccc3c2Sc2ccccc2S3)oc(N2CCOCC2)c1`, the residual activity is 85%.
